# Laboratory results from PubChem BioAssay (EPA / NIEHS).
# “And” between values parts separate entries of the source, which are not always exact repeats. Equal values may be shown once. Results filed as inconclusive are left out. The source made the active and inactive calls. Rule for the calls, unless noted: active = hit-call score of the fitted dose curve at least 0.9, where 1 is the maximum; inconclusive = response in the unintended direction; inactive = score below 0.9.
# Target: Cytochrome P450 2C19 (Homo sapiens) (UniProt P33261)
# Assay: NVS_ADME_hCYP2C19: NovaScreen (NVS) CYP450-related Enzyme Activity (ADME) Assay for human CYP2C19 (AID 2283113);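 for AC50: potency for inhibition seen as loss of fluorescent signal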
# How it was run: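 Cell-free recombinant human CYP2C19 from insect cells, fluorescent substrate; activity read by fluorescence intensity 1 h after dosing. Primary screen in duplicate at 10 uM; actives retested in concentration series. Signal loss versus acetonitrile negative control.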
Structure (SMILES),AC50,outcome
CCOC(=O)C(C)Oc1ccc(Oc2nc3ccc(Cl)cc3o2)cc1 (stereo unspecified),10 µM (active),
Cc1nn(C)c(Oc2ccccc2)c1C=NOCc1ccc(C(=O)OC(C)(C)C)cc1,3.32 µM (active),
CCCCOC(=O)C(C)Oc1ccc(Oc2ccc(C(F)(F)F)cn2)cc1 (stereo unspecified),,inactive
CC1(C)C(C=C(Cl)Cl)C1C(=O)OCc1cccc(Oc2ccccc2)c1 (stereo unspecified),,inactive
COc1nc(C)nc(NC(=O)NS(=O)(=O)c2ccccc2OCCCl)n1,0.0177 µM (active),
CSC(=O)c1cccc2nnsc12,3.95 µM (active),
CCOC(=O)[C@H](C)Oc1ccc(Oc2nc3ccc(Cl)cc3o2)cc1,,inactive
CCCOC(=O)c1ccc(C(=O)OCCC)nc1,6.74 µM (active),
C#C[C@]1(O)CC[C@H]2[C@@H]3CCC4=CC(=O)CC[C@@H]4[C@H]3CC[C@@]21CC,1.24 µM (active),
CCCCOC(=O)[C@@H](C)Oc1ccc(Oc2ccc(C(F)(F)F)cn2)cc1,,inactive
CC(C)CCCCCCc1ccc(O)cc1,2.75 µM (active),
CCCCC(CC)COC(=O)c1ccccc1C(=O)O (stereo unspecified),7.13 µM (active),
N#CSCSc1nc2ccccc2s1,4.76 µM (active),
CCN(Cc1c(F)cccc1Cl)c1c([N+](=O)[O-])cc(C(F)(F)F)cc1[N+](=O)[O-],10 µM (active),
C#CCOC(=O)[C@@H](C)Oc1ccc(Oc2ncc(Cl)cc2F)cc1,1.5 µM (active),
Oc1ccc(C(c2ccc(O)cc2)C(Cl)(Cl)Cl)cc1,1.03 µM (active),
CC(C)(C)[C@@H](O)[C@@H](Cc1ccc(Cl)cc1)n1cncn1,0.172 µM (active),
CCCCCCC(C)OC(=O)COc1nc(F)c(Cl)c(N)c1Cl (stereo unspecified),4.62 µM (active),
CCOC(=O)NCCOc1ccc(Oc2ccccc2)cc1,0.816 µM (active),
CC(=O)[C@H]1CC[C@H]2[C@@H]3CCC4=CC(=O)CC[C@]4(C)[C@H]3CC[C@]12C,2.46 µM (active) and 4.48 µM (active) and 6.21 µM (active),
S=C([S-])NCCNC(=S)[S-].[Mn+2],5.86 µM (active),
CCCCCOC(=O)COc1cc(N2C(=O)C3=C(CCCC3)C2=O)c(F)cc1Cl,4.42 µM (active),

# Target: rat CYP2A1, Cyp2a1 (gene 24894) (UniProt P11711)
# Assay: NVS_ADME_rCYP2A1: NovaScreen (NVS) CYP450-related Enzyme Activity (ADME) Assay for rat CYP2A1 (AID 2283114; active = hit-call score of the fitted dose curve at least 0.9, where 1 is the maximum; inactive = score below 0.9)
# Description: (§1) NVS_ADME_rCYP2A1 is a biochemical, single-readout assay that uses extracted gene-proteins in a cell-free assay. Measurements were taken 0.75 hour after chemical dosing in a 96-well plate.NVS_ADME_rCYP2A1 is one of one assay component(s) measured or calculated from the NVS_ADME_rCYP2A1 assay. It is designed to make measurements of enzyme activity, a form of enzyme reporter, as detected with fluorescence intensity signals by Fluorescence technology.Data from the assay component NVS_ADME_rCYP2A1 was analyzed into 1 assay endpoint. This assay endpoint, NVS_ADME_rCYP2A1, was analyzed in the positive analysis fitting direction relative to Acetonitrile as the negative control and baseline of activity. Using a type of enzyme reporter, loss-of-signal activity can be used to understand changes in the enzymatic activity as they relate to the gene Cyp2a1. Furthermore, this assay endpoint can be referred to as a primary readout, because this assay has produced multiple assay endpoints where this one serves a enzymatic activity function. To generalize the intended target to other relatable targets, this assay endpoint is annotated to the cyp intended target family, where the subfamily is xenobiotic metabolism.
# (§2) Binding assays used specific radioligands (tritiated, iodinated) with non-radioactive competitive displacement ligands in agonist or antagonist protocols (as indicated) and various reference compounds and inhibitors to titrate specific binding to receptors and transporters. Most enzyme assays (CYPs, kinases, phosphatases, proteases, HDACs) used recombinant protein and specific substrates (fluorescence mostly, some colorimetric and radioactive) and inhibitors, followed by a biochemical separation of substrate and product. All assays for the biochemical HTS were initially run in duplicate at a single concentration (10 uM for CYP450 assays and 25 uM for all others). Assay-chemical combinations meeting a pre-defined threshold (e.g., 30% inhibition and other criteria defined below) were then run in singleton concentration-response format with maximum concentration of 20 uM for CYPs and 50 uM for all others. Each assay was run with positive and negative controls, and concurrent controls on every plate. The follow-up (secondary) screen tested active chemical-pairs in concentration series, as well as a few additional assays not tested in the primary screen, some selected negative inactives, and several cases re-run in the concentration series for confirmatory purposes.
# rat CYP2A1, Cyp2a1 (gene 24894), sequence (P11711 whole entry, looked up): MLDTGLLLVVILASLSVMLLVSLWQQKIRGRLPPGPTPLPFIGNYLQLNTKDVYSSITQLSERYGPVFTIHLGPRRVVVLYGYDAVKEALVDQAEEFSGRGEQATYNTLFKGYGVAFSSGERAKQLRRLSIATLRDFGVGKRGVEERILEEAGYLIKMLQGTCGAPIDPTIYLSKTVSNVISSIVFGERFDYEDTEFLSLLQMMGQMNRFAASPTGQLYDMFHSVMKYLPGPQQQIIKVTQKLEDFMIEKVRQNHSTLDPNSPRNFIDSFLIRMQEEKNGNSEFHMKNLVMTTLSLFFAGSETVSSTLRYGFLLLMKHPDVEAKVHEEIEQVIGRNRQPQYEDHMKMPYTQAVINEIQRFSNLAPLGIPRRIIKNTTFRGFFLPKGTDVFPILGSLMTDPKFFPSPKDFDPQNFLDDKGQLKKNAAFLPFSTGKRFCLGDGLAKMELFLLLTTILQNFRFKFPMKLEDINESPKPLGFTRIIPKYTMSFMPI
Structure (SMILES),outcome,AC50
C#CCOC(=O)[C@@H](C)Oc1ccc(Oc2ncc(Cl)cc2F)cc1,inactive,
Oc1ccc(C(c2ccc(O)cc2)C(Cl)(Cl)Cl)cc1,,1290 nM (active)
CN(C)C(=O)Nc1ccc(Cl)c(Cl)c1,,316 nM (active)
CC(C)(C)[C@@H](O)[C@@H](Cc1ccc(Cl)cc1)n1cncn1,,1700 nM (active)
CCCCCOC(=O)COc1cc(N2C(=O)C3=C(CCCC3)C2=O)c(F)cc1Cl,inactive,

# Target: rat CYP2A2, Cyp2a2 (gene 24895) (UniProt P15149)
# Assay: NVS_ADME_rCYP2A2: NovaScreen (NVS) CYP450-related Enzyme Activity (ADME) Assay for rat CYP2A2 (AID 2283116)
# How it was run: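 Compounds first tested in duplicate at 10 uM, then in singleton concentration series up to 20 uM when over threshold. Activity of the recombinant enzyme read by fluorescence at 0.2 h, normalised to acetonitrile vehicle.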
# rat CYP2A2, Cyp2a2 (gene 24895), sequence (P15149 whole entry, looked up): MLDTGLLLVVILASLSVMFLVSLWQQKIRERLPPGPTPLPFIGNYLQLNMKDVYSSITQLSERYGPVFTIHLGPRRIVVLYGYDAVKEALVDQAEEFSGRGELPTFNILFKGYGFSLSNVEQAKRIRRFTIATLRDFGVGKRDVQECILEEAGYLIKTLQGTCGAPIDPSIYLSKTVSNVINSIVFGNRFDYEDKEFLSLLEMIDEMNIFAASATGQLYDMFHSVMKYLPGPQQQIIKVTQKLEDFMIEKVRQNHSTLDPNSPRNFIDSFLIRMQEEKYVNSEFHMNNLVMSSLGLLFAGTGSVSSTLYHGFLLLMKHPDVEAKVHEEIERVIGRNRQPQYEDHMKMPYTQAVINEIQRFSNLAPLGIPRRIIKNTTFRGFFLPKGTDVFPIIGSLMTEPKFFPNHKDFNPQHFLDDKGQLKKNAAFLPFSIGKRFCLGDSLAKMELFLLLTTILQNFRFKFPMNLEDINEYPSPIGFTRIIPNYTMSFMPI
Structure (SMILES),AC50,outcome
CCOC(=O)C(C)Oc1ccc(Oc2nc3ccc(Cl)cc3o2)cc1 (stereo unspecified),2 µM (active),
Cc1nn(C)c(Oc2ccccc2)c1C=NOCc1ccc(C(=O)OC(C)(C)C)cc1,,inactive
CCCCOC(=O)C(C)Oc1ccc(Oc2ccc(C(F)(F)F)cn2)cc1 (stereo unspecified),1.17 µM (active),
CCOC(=O)[C@H](C)Oc1ccc(Oc2nc3ccc(Cl)cc3o2)cc1,10 µM (active),
CCNc1nc(N)nc(Cl)n1,,inactive
Oc1ccc(C(c2ccc(O)cc2)C(Cl)(Cl)Cl)cc1,1.02 µM (active),
CC(C)(C)[C@@H](O)[C@@H](Cc1ccc(Cl)cc1)n1cncn1,0.0348 µM (active),
CCCCCCC(C)OC(=O)COc1nc(F)c(Cl)c(N)c1Cl (stereo unspecified),,inactive
CC(=O)[C@H]1CC[C@H]2[C@@H]3CCC4=CC(=O)CC[C@]4(C)[C@H]3CC[C@]12C,3.07 µM (active) and 7.82 µM (active) and 6.94 µM (active),

# Target: rat CYP2C11, Cyp2c11 (gene 29277) (UniProt P08683)
# Assay: NVS_ADME_rCYP2C11: NovaScreen (NVS) CYP450-related Enzyme Activity (ADME) Assay for rat CYP2C11 (AID 2283118)
# Description: as §1, with “NVS_ADME_rCYP2C11” for “NVS_ADME_rCYP2A1”, “0.33” for “0.75”, “plate.NVS_ADME_rCYP2C11” for “plate.NVS_ADME_rCYP2A1”, “NVS_ADME_rCYP2C11,” for “NVS_ADME_rCYP2A1,”, “Cyp2c11.” for “Cyp2a1.”
# as §2, with “Assay-chemical combinations meeting a pre-defined threshold (e.g., 30% inhibition and other criteria defined below) were then run in singleton concentration-response format with maximum concentration of 20 uM for CYPs and 50 uM for all others.” left out
# rat CYP2C11, Cyp2c11 (gene 29277), sequence (P08683 whole entry, looked up): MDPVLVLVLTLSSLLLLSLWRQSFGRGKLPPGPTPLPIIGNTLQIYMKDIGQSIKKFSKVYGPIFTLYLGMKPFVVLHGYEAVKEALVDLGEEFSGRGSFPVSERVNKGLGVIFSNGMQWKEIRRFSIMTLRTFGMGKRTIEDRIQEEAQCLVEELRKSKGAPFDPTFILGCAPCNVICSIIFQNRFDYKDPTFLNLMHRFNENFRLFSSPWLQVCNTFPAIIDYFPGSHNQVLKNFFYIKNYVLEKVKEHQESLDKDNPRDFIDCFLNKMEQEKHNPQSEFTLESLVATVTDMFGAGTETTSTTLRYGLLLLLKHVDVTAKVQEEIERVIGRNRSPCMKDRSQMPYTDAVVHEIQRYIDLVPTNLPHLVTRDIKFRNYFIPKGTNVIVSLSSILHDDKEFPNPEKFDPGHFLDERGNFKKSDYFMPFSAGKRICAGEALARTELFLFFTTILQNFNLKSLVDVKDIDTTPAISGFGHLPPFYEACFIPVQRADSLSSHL
row,Structure (SMILES),AC50
1,N#CSCSc1nc2ccccc2s1,9.17 µM (active)
2,C#CCOC(=O)[C@@H](C)Oc1ccc(Oc2ncc(Cl)cc2F)cc1,1.1 µM (active)
3,Oc1ccc(C(c2ccc(O)cc2)C(Cl)(Cl)Cl)cc1,0.188 µM (active)
4,CC(C)(C)[C@@H](O)[C@@H](Cc1ccc(Cl)cc1)n1cncn1,2.05 µM (active)
5,CC(=O)[C@H]1CC[C@H]2[C@@H]3CCC4=CC(=O)CC[C@]4(C)[C@H]3CC[C@]12C,3.08 µM (active) and 6.76 µM (active)
